Results on four sequences are retold here after publication PMC7862700, “An all-to-all approach to the identification of sequence-specific readers for epigenetic DNA modifications on cytosine”.

Test in all cases: DAPPL (digital affinity profiling via proximity ligation, sequencing); 10 mM Tris-HCl pH 7.5, 50 mM NaCl, 1 mM DTT, 4% glycerol, room temperature, 30 min; GST-TFs on glutathione beads, 16-mer random dsDNA library, 0.1% formaldehyde crosslink after washing; high values mean tight binding
One assay concerns the target T1, FLI1 (Homo sapiens, UniProt Q01543 1-452).
T1 sequence: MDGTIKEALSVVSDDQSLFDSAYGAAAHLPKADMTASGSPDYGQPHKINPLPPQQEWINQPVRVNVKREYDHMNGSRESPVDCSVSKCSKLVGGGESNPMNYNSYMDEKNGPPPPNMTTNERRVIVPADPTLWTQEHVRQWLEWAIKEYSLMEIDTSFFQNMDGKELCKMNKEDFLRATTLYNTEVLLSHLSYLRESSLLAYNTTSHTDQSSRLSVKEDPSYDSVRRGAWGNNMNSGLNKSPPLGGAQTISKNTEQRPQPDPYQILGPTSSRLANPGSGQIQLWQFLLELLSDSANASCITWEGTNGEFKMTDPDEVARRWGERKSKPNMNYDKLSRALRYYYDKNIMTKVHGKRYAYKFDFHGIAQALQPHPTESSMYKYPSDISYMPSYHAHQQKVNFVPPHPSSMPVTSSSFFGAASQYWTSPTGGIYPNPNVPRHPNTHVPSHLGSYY
Particulars: protein: recombinant; tags: N-terminal GST; dsDNA, one strand shown. The procedure, abridged: (§1)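 Human transcription factors fused to GST were expressed in yeast, captured on glutathione beads, given DNA barcodes and pooled with a GST-only negative control. Pools were incubated with 200 nmole of a 16-mer random double-stranded DNA library in Tris/NaCl/DTT/glycerol buffer at room temperature for 30 min. They were then washed, crosslinked with 0.1% formaldehyde, proximity-ligated (BsaI/T4 ligase, 1 h, 37 °C), PCR-amplified and sequenced on an Illumina NextSeq500. Binding signal is each 6-mer's read frequency for a factor divided by its frequency for the GST control.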

Another assay deals with ETV1 (Homo sapiens, UniProt P50549 1-477). Conditions: protein: recombinant; tags: N-terminal GST; dsDNA, one strand shown. The procedure, abridged:
as §1

The next assay concerns the target T2, ERF (Homo sapiens, UniProt P50548 1-548).
T2 sequence: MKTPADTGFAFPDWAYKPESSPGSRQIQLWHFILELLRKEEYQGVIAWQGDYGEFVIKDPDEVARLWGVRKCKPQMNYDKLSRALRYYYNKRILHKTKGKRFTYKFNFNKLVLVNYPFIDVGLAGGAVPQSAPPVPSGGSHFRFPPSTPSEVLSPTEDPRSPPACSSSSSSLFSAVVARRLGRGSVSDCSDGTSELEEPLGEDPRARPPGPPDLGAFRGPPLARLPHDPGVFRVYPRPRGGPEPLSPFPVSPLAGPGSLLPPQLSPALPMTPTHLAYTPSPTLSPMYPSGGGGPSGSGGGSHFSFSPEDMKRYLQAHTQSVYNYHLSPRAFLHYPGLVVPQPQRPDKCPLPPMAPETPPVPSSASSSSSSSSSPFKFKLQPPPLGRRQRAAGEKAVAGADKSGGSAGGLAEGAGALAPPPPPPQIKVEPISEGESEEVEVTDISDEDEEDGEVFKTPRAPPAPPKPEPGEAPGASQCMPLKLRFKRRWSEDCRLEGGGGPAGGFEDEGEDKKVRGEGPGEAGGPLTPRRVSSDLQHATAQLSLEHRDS
Conditions: protein: recombinant; tags: N-terminal GST; dsDNA, one strand shown. The gist of the method:
as §1

The next assay deals with T3, ETV7 (Homo sapiens, UniProt Q9Y603 1-341).
T3 sequence: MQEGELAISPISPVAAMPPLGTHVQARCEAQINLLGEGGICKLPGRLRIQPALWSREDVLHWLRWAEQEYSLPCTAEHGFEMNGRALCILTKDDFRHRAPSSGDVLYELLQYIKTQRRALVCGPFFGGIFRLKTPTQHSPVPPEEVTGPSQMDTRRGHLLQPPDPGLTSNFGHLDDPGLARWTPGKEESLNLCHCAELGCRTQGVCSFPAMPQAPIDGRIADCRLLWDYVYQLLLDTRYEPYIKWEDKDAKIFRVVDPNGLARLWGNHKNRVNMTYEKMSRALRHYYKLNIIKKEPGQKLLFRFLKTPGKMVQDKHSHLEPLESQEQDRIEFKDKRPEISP
Particulars: protein: recombinant; tags: N-terminal GST; dsDNA, one strand shown. The gist of the method: as §1

The target of the next assay is HSF1 (Homo sapiens, UniProt Q00613 1-529). Conditions: protein: recombinant; tags: N-terminal GST; chain copies: 3; dsDNA, one strand shown. The procedure, abridged:
as §1

In another assay the target is T4, ELK3 (Homo sapiens, UniProt P41970 1-407).
T4 sequence: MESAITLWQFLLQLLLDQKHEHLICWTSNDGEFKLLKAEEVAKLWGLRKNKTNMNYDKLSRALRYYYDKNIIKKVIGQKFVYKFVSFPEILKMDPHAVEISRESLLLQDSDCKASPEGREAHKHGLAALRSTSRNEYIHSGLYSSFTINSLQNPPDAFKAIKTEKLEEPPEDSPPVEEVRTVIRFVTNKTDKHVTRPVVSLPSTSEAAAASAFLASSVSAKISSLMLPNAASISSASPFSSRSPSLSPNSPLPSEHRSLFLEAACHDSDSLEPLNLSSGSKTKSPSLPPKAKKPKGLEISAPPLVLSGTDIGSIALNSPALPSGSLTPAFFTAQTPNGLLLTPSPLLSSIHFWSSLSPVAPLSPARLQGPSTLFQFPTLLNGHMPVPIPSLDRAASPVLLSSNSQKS
Conditions: protein: recombinant; tags: N-terminal GST; dsDNA, one strand shown. The gist of the method: as §1

Another assay has as its target T5, ELK4 (Homo sapiens, UniProt P28324-2 1-405).
T5 sequence: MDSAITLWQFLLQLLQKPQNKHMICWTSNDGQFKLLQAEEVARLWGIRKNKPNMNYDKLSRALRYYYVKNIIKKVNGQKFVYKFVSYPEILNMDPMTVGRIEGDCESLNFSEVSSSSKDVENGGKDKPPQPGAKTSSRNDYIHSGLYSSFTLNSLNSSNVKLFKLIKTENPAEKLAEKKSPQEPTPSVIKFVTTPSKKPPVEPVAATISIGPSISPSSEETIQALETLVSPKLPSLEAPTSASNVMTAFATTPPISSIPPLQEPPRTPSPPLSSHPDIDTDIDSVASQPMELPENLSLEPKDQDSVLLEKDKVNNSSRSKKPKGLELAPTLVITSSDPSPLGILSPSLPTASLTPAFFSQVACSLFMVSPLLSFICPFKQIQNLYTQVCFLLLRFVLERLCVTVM
Conditions: protein: recombinant; tags: N-terminal GST; dsDNA, one strand shown. The procedure, abridged: as §1

The target of the next assay is T6, ETV3L (Homo sapiens, UniProt Q6ZN32 1-361).
T6 sequence: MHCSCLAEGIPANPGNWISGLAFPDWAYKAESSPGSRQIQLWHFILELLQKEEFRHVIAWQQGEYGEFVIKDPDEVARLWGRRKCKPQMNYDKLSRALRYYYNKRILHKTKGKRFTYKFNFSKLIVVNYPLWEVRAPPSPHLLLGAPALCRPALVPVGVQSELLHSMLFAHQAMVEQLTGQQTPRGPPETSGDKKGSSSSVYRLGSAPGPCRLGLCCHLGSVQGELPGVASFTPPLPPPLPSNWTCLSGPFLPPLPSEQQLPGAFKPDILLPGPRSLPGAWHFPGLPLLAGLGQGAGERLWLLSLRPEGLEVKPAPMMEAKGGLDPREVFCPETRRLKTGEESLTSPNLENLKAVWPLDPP
Particulars: protein: recombinant; tags: N-terminal GST; dsDNA, one strand shown. The gist of the method:
as §1

In the next assay the target is ETV6 (Homo sapiens, UniProt P41212 1-452). Particulars: protein: recombinant; tags: N-terminal GST; dsDNA, one strand shown. The gist of the method:
as §1

The next assay deals with T7, GABPA (Homo sapiens, UniProt Q06546 1-454).
T7 sequence: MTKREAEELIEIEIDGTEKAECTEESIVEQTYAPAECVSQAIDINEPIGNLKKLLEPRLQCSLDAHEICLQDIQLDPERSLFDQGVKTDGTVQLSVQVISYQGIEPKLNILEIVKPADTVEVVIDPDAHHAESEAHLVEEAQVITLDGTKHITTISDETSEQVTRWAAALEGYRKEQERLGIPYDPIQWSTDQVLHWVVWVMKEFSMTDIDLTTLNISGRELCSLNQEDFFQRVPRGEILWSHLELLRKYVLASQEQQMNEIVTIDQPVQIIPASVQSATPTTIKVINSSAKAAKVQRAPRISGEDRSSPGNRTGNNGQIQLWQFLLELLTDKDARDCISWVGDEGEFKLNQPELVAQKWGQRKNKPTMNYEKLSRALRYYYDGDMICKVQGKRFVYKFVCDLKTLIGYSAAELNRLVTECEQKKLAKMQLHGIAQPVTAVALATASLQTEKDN
Particulars: protein: recombinant; tags: N-terminal GST; dsDNA, one strand shown. The procedure, abridged:
as §1

The target of a further assay is T8, EHF (Homo sapiens, UniProt Q9NZC4 1-300).
T8 sequence: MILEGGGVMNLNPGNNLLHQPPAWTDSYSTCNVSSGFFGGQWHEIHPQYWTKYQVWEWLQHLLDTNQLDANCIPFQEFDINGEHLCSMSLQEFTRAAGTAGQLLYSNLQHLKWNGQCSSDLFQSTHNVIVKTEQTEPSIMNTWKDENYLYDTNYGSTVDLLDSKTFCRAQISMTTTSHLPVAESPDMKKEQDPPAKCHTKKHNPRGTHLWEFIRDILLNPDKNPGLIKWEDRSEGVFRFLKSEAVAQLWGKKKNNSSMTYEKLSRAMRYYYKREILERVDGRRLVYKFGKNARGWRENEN
Particulars: protein: recombinant; tags: N-terminal GST; dsDNA, one strand shown. The gist of the method: as §1

ETV6, sequence (P41212 whole entry): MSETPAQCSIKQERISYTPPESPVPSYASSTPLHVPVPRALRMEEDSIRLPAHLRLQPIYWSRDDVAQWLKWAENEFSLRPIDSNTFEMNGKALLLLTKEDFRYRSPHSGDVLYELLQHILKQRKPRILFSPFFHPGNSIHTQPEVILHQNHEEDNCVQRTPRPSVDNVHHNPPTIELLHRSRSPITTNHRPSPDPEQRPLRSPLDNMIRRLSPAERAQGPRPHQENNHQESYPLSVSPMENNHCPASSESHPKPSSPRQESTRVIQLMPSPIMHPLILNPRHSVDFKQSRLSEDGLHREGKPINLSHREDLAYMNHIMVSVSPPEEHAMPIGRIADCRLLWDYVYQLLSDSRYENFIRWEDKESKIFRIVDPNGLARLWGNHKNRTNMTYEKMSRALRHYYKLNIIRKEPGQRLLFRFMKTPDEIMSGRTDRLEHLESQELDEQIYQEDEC
ETV1, sequence (P50549 whole entry): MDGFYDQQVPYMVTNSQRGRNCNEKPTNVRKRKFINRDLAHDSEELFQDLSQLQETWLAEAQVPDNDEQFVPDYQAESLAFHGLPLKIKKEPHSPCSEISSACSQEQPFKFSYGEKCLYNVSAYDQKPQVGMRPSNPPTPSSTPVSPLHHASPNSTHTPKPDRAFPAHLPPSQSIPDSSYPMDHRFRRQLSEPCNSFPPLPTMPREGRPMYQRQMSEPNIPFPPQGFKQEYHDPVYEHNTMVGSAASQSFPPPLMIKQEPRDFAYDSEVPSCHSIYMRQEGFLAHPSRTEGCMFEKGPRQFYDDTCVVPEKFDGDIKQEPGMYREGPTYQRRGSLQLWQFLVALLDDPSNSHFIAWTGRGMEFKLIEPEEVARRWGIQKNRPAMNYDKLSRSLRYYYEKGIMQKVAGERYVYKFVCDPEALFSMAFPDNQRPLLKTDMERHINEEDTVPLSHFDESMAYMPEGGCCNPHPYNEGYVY
HSF1, sequence (Q00613 whole entry): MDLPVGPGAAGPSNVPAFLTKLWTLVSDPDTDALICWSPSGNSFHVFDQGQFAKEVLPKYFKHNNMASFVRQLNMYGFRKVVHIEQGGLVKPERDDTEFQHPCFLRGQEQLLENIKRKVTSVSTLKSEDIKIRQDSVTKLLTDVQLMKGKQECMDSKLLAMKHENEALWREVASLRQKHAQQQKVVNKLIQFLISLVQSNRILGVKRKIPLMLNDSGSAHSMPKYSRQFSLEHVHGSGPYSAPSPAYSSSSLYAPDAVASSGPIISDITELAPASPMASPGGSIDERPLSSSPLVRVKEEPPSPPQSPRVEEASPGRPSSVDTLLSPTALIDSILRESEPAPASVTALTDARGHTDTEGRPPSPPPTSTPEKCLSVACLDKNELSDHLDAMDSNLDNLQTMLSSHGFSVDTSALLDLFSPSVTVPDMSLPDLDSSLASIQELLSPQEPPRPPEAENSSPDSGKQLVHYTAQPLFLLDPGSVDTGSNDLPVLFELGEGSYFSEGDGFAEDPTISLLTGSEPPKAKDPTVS

CGTTGG: the binding signal was 1.08 fold enrichment (6-mer frequency, TF over GST control) in the assay with FLI1; 1.01 fold enrichment (6-mer frequency, TF over GST control) with ETV1; 1.07 fold enrichment (6-mer frequency, TF over GST control) in the assay with ERF; 1.07 fold enrichment (6-mer frequency, TF over GST control) with ETV7.

For the sequence AGGTTC, the binding signal in the assay with HSF1 was 1.18 fold enrichment (6-mer frequency, TF over GST control).

As for AGTTGC, the binding signal is 1.04 fold enrichment (6-mer frequency, TF over GST control) with FLI1; 1.03 fold enrichment (6-mer frequency, TF over GST control) with ELK3; 1.02 fold enrichment (6-mer frequency, TF over GST control) with ELK4; 1.01 fold enrichment (6-mer frequency, TF over GST control) with ETV3L; 1.11 fold enrichment (6-mer frequency, TF over GST control) with ETV7; 1.03 fold enrichment (6-mer frequency, TF over GST control) with ETV6.

In the case of CATTGG, the binding signal with FLI1 was 1.05 fold enrichment (6-mer frequency, TF over GST control); in the assay with GABPA it was 1 fold enrichment (6-mer frequency, TF over GST control); in the assay with EHF, 1 fold enrichment (6-mer frequency, TF over GST control); with ERF it was 1.05 fold enrichment (6-mer frequency, TF over GST control).
